In PubChem BioAssay (NCI) one finds growth inhibition data, which are given here for 21 molecules.

The nature of experiment [1]: NCI Yeast Anticancer Drug Screen. Data for the rad50 strain (AID 155).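 Further: 0% = growth of vehicle-only cultures of the same strain.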 Conditions: S. cerevisiae rad50 strain growth inhibition; at 50.0 µM; active compounds read high. The procedure, abridged: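 Compounds were tested on a yeast strain with an engineered DNA damage repair alteration; the reported value is growth inhibition normalised to vehicle treatment.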
Experiment [2] in a line: NCI Yeast Anticancer Drug Screen. Data for the mec2-1 strain (AID 157). Conditions: S. cerevisiae mec2-1 strain, at 50.0 µM, active compounds read high. In short, it runs like this: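 Cells of the genetically defined mec2-1 yeast strain are incubated with test compound. Inhibition of growth is calculated against vehicle-treated controls.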
Experiment [3] in a line: NCI Yeast Anticancer Drug Screen. Data for the sgs1 mgt1 strain (AID 161).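 Further: 0% = growth of cultures given vehicle only.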 Particulars: S. cerevisiae sgs1 mgt1 strain, at 50.0 µM, active compounds read high. The procedure, abridged:
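Test agents were incubated with a DNA-repair-mutant yeast strain. Growth was then read and compared against vehicle-treated controls.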

Experiment [4] in a line: NCI Yeast Anticancer Drug Screen. Data for the cln2 rad14 strain (AID 165).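 Further: 0% = growth equal to vehicle treated cultures.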 Particulars: S. cerevisiae cln2 rad14 strain, at 50.0 µM, active compounds read high. In short, it runs like this:
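The screen exposed genetically defined yeast (cln2 rad14) to test compounds and scored growth inhibition relative to vehicle-treated controls.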

The nature of experiment [5]: NCI Yeast Anticancer Drug Screen. Data for the bub3 strain (AID 167). Conditions: S. cerevisiae bub3 mutant strain, at 50.0 µM, active compounds read high. The procedure, abridged:
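Growth of a checkpoint-deficient yeast mutant is measured after compound exposure. Values represent inhibition relative to vehicle.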

Experiment [6] in a line: NCI Yeast Anticancer Drug Screen. Data for the mlh1 rad18 strain (AID 175). Conditions: S. cerevisiae mlh1 rad18 strain growth inhibition; at 50.0 µM; active compounds read high. The procedure, abridged:
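Compound-treated yeast growth, normalised to vehicle controls. Strain bears defined DNA repair mutations.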

Molecules are shown by their SMILES. Compounds without any hit were thinned out: in the full panel of roughly 79,000, 15% have a hit. Unmarked numbers belong to inactive results. Active and inactive are the calls of the source. No stated cut-off is given here; in the data, active means growth inhibition above about 70%; inactive means the rest.

For the molecule `CNC(=O)c1ccccc1N=NN(C)C`, the growth inhibition is -0.65% in experiment [1]; 19.4% in experiment [2]; 4.05% in experiment [3]; 13.7% in experiment [4]; 15.7% in experiment [5]; 40.5% in experiment [6].

For the molecule `CC(=O)OC1CCC2(C)C(=CCC3C2CCC2(C)C3CCC23OCCS3)C1` (stereo unspecified), the growth inhibition was 34.5% in experiment [1]; 3.4% in experiment [2]; 9.35% in experiment [3]; 9.1% in experiment [4]; -4.35% in experiment [5]; 8.5% in experiment [6].

Turning to `NC(=O)C1C(=O)c2cccc3c2C1CCCC3` (stereo unspecified), the growth inhibition was -11% in experiment [1]; 9.85% in experiment [2]; -5.6% in experiment [3]; -31% in experiment [4]; -11% in experiment [5]; 20.7% in experiment [6].

As for `O=[N+]([O-])c1cc(C(F)(F)F)ccc1Cl`, the growth inhibition in experiment [1] is -11.2%; in experiment [2], 10.3%; in experiment [3], -5.85%; in experiment [4], 31.3%; in experiment [5], -12.9%; in experiment [6] it was -27.8%.

Turning to `Cc1ccc(C(=O)Nc2ccc(CP(=O)(O)O)cc2CP(=O)(O)O)cc1NC(=O)c1cccc(N)c1`, the growth inhibition in experiment [1] is -7.3%; in experiment [2], -1.95%; in experiment [3], 4.4%; in experiment [4], 0.4%; in experiment [5], 0.8%; in experiment [6], -1.25%.

As for `COC(=O)C1C2CC3C1C3C2C(=O)OC` (stereo unspecified), the growth inhibition in experiment [1] is -14.2%; in experiment [2] it was -8.2%; in experiment [3], -4.45%; in experiment [4], 19.6%; in experiment [5], -14.6%; in experiment [6], -18.6%.

As to `CC(=O)Nc1cccc(Cc2cccc(NC(C)=O)c2)c1`, the growth inhibition in experiment [1] was 2.75%; in experiment [2], -13.3%; in experiment [3] it was -11.9%; in experiment [4] it was -43.4%; in experiment [5], -5.1%; in experiment [6], -11.6%.

As for `CCn1c(=O)ccc2ccc(N(CCO)CCO)nc21`, the growth inhibition in experiment [1] is -19.9%; in experiment [2] it was 8.3%; in experiment [3] it was -0.15%; in experiment [4], -3.6%; in experiment [5], -9%; in experiment [6], 10.1%.

As for `Cc1nc2cc([N+](=O)[O-])ccc2c(NCCCN(C)C)c1C`, the growth inhibition was 6.6% in experiment [1]; 8.35% in experiment [2]; 7.25% in experiment [3]; -1.45% in experiment [4]; -3.5% in experiment [5]; -39.6% in experiment [6].

On to `Cc1ccc(-c2c(C#N)c(-c3ccccc3)n(NS(=O)(=O)c3ccccc3)c(=O)c2C#N)cc1`, for which the growth inhibition in experiment [1] was 42.1%; in experiment [2] it was 49.8%; in experiment [3], 47.1%; in experiment [4] it was 51.2%; in experiment [5], 49.6%; in experiment [6], 51.1%.

For `NC(=S)N/N=C/c1ccc(F)cn1`, the growth inhibition was 22.9% in experiment [1]; 58.4% in experiment [2]; -1.5% in experiment [3]; -63.9% in experiment [4]; -5.4% in experiment [5]; 11.9% in experiment [6].

On to `CCCOC(=O)C(CC)CC(C)C` (stereo unspecified), for which the growth inhibition was -4.95% in experiment [1]; 2.85% in experiment [2]; -4% in experiment [3]; -22.7% in experiment [4]; 9.35% in experiment [5]; 14.8% in experiment [6].

Consider `CC(=O)Cn1c(=O)oc2ccccc2c1=O`, for which the growth inhibition is 22.6% in experiment [1]; -9% in experiment [2]; -10.7% in experiment [3]; 49.5% in experiment [4]; 17.9% in experiment [5]; 10.1% in experiment [6].

Consider `O=c1n(-c2ccccc2)c(=O)n2c(=O)n(-c3ccccc3)c(=O)n12`, for which the growth inhibition is -23.4% in experiment [1]; -1.55% in experiment [2]; -10.7% in experiment [3]; -44.9% in experiment [4]; -9% in experiment [5]; 1.15% in experiment [6].

As for `CN(C)/N=C/c1cn(C)c(=O)n(C)c1=O`, the growth inhibition in experiment [1] was 0.15%; in experiment [2], 3%; in experiment [3], 5.75%; in experiment [4], -5.55%; in experiment [5] it was -20.3%; in experiment [6], 1.85%.

As to `c1cc2c3c(cccc3c1)C1C2C2c3cccc4cccc(c34)C12` (stereo unspecified), the growth inhibition in experiment [1] is -11.6%; in experiment [2], 18.2%; in experiment [3] it was 7.35%; in experiment [4], -2.7%; in experiment [5] it was 3.9%; in experiment [6], 0.05%.

With `CC(=O)NC1=NC(=O)/C(=C/Cc2cccs2)N1C`, the growth inhibition in experiment [1] is 6.8%; in experiment [2], 16.1%; in experiment [3] it was 1.55%; in experiment [4], -5.55%; in experiment [5] it was -23.8%; in experiment [6] it was -25.4%.

Take `Cc1cc(OCCOc2ccc(N)cc2)ccc1N1C(N)=NC(N)=NC1(C)C`: the growth inhibition is -1.5% in experiment [1]; 12.7% in experiment [2]; 6.65% in experiment [3]; 83.2% (active) in experiment [4]; 1.45% in experiment [5]; -3% in experiment [6].

`CCCCCCC1CCC(O)CC1` (stereo unspecified): the growth inhibition in experiment [1] was 22.6%; in experiment [2], 2.95%; in experiment [3] it was -8.05%; in experiment [4], -0.15%; in experiment [5], 12.3%; in experiment [6] it was 41.1%.

For the molecule `CC(=O)Nc1cc(Br)cc2c1-c1ccc(Br)cc1C2`, the growth inhibition in experiment [1] was 36.7%; in experiment [2], 14.7%; in experiment [3] it was 16.2%; in experiment [4] it was 8.2%; in experiment [5], 5.3%; in experiment [6], 23.4%.

Turning to `Cc1ccccc1-c1ccccc1`, the growth inhibition in experiment [1] is 14.8%; in experiment [2], 1.3%; in experiment [3], -17.7%; in experiment [4] it was -45.8%; in experiment [5] it was -5.8%; in experiment [6] it was 17.6%.
